Calpain2 inh = blocks pig calpain II enzyme activity; purified calpain II, fluorogenic peptide substrate, 30 min; inhibition, % at 16 µM; actives 0.37% (n = 220,000);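 active = inhibition above about 50%, limit read from the data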
WT yeast gro inh = growth inhibition of WT yeast, mitochondrial fusion screen. actives 2.1% (n = 190,000). mitochondrial fusion phenotypic screen, WT strain. AID 1362. inhibition, % at 10 µM; in the data active = inhibition above about 58%; tested in S. cerevisiae
Cl transport mod = KCC2 (human) Cl- transport modulation | Q9H2X9 | KCC2 cells, thallium flux FluoZin-2 fluorescence | actives 2.2% (n = 190,000) | AID 1456 | B-score of Tl+ flux slope (higher = more flux/activation; lower = inhibition) at 10 µM;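 active = thallium flux slope and its plate-corrected score both differing from the plate sample mean at a set confidence after two filtering rounds, in either direction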;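 note: slope of fluorescence scaled to starting intensity during 10 to 20 s after thallium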
ROMK mod = modulators of human ROMK potassium channel | P48048 | Tet-inducible ROMK, thallium flux fluorescence; actives lie on both sides | B-score at 10 µM | actives 2% (n = 130,000);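 active = signal ratio slope over the read window, or its plate-corrected B-score, at least 3 SD from the plate mean, either direction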;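 note: B-score of the F/F0 ratio slope over 7 to 12 s after thallium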
Lmaj promast = Leishmania major promastigote growth inhibition; AID 1063; inhibition, % at 10 µM; actives 9% (n = 200,000); Leishmania major promastigotes, resazurin fluorescence viability; in the data active = inhibition above about 50%;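 note: promastigotes grown with compound for 44 hours at 28 °C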
Hits are given with their value. This is a sample that favours compounds with a hit; in the whole collection about 12% have one here.

Results for S=C(Nc1ccccc1)N1CCn2cccc2C1c1cccnc1 (configuration not stated) ?
Calpain2 inh: inactive; WT yeast gro inh: inactive; Cl transport mod: inactive; Lmaj promast: 86.2

Results for CC(C)C(c1nnnn1C1CCCC1)N1c2ccccc2CC1C (configuration not stated) ?
Calpain2 inh: inactive; WT yeast gro inh: 64; Cl transport mod: inactive; Lmaj promast: inactive

What do the screens show for `COC(=O)c1ccc(COC(=O)c2ccc(CO)cc2)o1`?
Calpain2 inh: inactive; WT yeast gro inh: inactive; Cl transport mod: inactive; ROMK mod: inactive; Lmaj promast: 65

How did COc1ccc(NC(=O)CCC(=O)N(Cc2ccc(OC)c(OC)c2)c2nccs2)cc1 do in these assays?
Calpain2 inh: inactive; WT yeast gro inh: inactive; Cl transport mod: inactive; Lmaj promast: 54.3

What do the screens show for `CCC1(C)Cc2c(sc3nc(NN)n(C)c(=O)c23)CO1` (configuration not stated)?
Calpain2 inh: inactive; WT yeast gro inh: inactive; Cl transport mod: inactive; ROMK mod: inactive; Lmaj promast: 95.0

Results for CCN1C(=O)/C(=C2/C(=O)N3c4c(cc(OC(C)=O)cc42)C(C)=CC3(C)C)SC1=S ?
Calpain2 inh: inactive; WT yeast gro inh: inactive; Cl transport mod: inactive; ROMK mod: inactive; Lmaj promast: 78

What do the screens show for `O=C(CN1CCCCC1)Nc1ccc(C(F)(F)F)cc1Cl`?
Calpain2 inh: inactive; Cl transport mod: inactive

What do the screens show for `COc1cc(NC(=O)CSc2nc(C)cc(C)n2)cc(OC)c1OC`?
Calpain2 inh: inactive; WT yeast gro inh: inactive; Cl transport mod: inactive; ROMK mod: inactive; Lmaj promast: inactive

How did CCCCN(CC)CCCNC(=O)c1csc2c1CCCCC2 do in these assays?
Calpain2 inh: inactive; WT yeast gro inh: inactive; Cl transport mod: inactive; ROMK mod: inactive; Lmaj promast: 87

Results for CC(C)(C)c1ccccc1OCCN1CCCC1 ?
Calpain2 inh: inactive; WT yeast gro inh: inactive; ROMK mod: inactive; Lmaj promast: 90

How did COc1ccc(N2CCN(C(=O)CCN3C(=S)NC(C)(C)CC3C)CC2)cc1 (configuration not stated) do in these assays?
Calpain2 inh: inactive; WT yeast gro inh: inactive; ROMK mod: inactive; Lmaj promast: inactive

What do the screens show for `O=C(c1cccc(C(=O)N(c2ccccn2)C2CCCCC2)c1)N(c1ccccn1)C1CCCCC1`?
Calpain2 inh: inactive; WT yeast gro inh: inactive; Cl transport mod: inactive; ROMK mod: inactive; Lmaj promast: inactive

Results for CC(=O)N1CCc2cc(S(=O)(=O)NC(CC(C)C)C(=O)N3CCc4ccccc4C3)ccc21 (configuration not stated) ?
Calpain2 inh: inactive; WT yeast gro inh: inactive; Lmaj promast: 72.7

Results for O=C1c2ccccc2CCC12N=NCC2c1ccccc1 (configuration not stated) ?
Calpain2 inh: inactive; WT yeast gro inh: inactive; Cl transport mod: inactive; Lmaj promast: inactive

How did COC(=O)/C(=C/c1ccco1)NC(=O)c1ccccc1 do in these assays?
Calpain2 inh: inactive; WT yeast gro inh: inactive; Cl transport mod: inactive; Lmaj promast: inactive

What do the screens show for `CCOC(=O)c1c(NC(=O)CSc2nnc(-c3c[nH]c4ccccc34)n2CC)sc2c1CCCC2`?
Calpain2 inh: inactive; WT yeast gro inh: inactive; Cl transport mod: inactive; ROMK mod: inactive; Lmaj promast: 55.2

How did O=C(NCCCn1ccnc1)Nc1ccc(Cl)cc1 do in these assays?
Calpain2 inh: inactive; WT yeast gro inh: inactive; Cl transport mod: inactive; Lmaj promast: 53.3

What do the screens show for `CSc1nc(-c2ccccc2)nc(N2CCOCC2)c1C(C)=O`?
Calpain2 inh: inactive; WT yeast gro inh: inactive; Cl transport mod: inactive; ROMK mod: inactive; Lmaj promast: inactive

What do the screens show for `CCc1nnc(NC(=O)CCC(=O)N2CCN(C3c4ccccc4-c4ccccc43)CC2)s1`?
Calpain2 inh: inactive; WT yeast gro inh: inactive; Cl transport mod: inactive; ROMK mod: inactive; Lmaj promast: 51.4

What do the screens show for `COc1ccc(S(=O)(=O)N2CC3CCCN3c3cc(C(F)(F)F)ccc32)cc1` (configuration not stated)?
Calpain2 inh: inactive; WT yeast gro inh: 74.8; Lmaj promast: inactive

How did CC(C)CC(=O)NCCCCc1ccccc1 do in these assays?
Calpain2 inh: inactive; WT yeast gro inh: inactive; Cl transport mod: inactive; Lmaj promast: inactive

What do the screens show for `CC(=O)c1ccc(N2CCN(C(=S)Nc3cccc(Cl)c3)CC2)cc1`?
Calpain2 inh: inactive; WT yeast gro inh: inactive; Cl transport mod: inactive; ROMK mod: inactive; Lmaj promast: 56.6

Results for Cc1c(Cl)cccc1NC(=O)CSc1nnc(C)n1-c1ccccc1 ?
Calpain2 inh: inactive; Cl transport mod: inactive; ROMK mod: inactive; Lmaj promast: inactive

What do the screens show for `Cc1ccc(NC(=S)N(CCCN2CCC(C)CC2)Cc2ccco2)cc1C`?
Calpain2 inh: inactive; WT yeast gro inh: inactive; Cl transport mod: inactive; ROMK mod: inactive; Lmaj promast: 82

Results for O=C(N/C(=C\c1ccc(Cl)cc1)C(=O)N1CCOCC1)c1ccc([N+](=O)[O-])cc1 ?
Calpain2 inh: inactive; WT yeast gro inh: inactive; Cl transport mod: inactive; ROMK mod: inactive; Lmaj promast: inactive

What do the screens show for `Cc1nc(-c2nc(CC(=O)NNC(=O)c3ccc(Cl)cc3)cs2)cs1`?
Calpain2 inh: inactive; Cl transport mod: inactive; ROMK mod: inactive

How did CC(=O)OCC(=O)Nc1c(C)cccc1C do in these assays?
Calpain2 inh: inactive; WT yeast gro inh: inactive; Cl transport mod: inactive; ROMK mod: inactive; Lmaj promast: inactive

How did COc1cc(-c2nc3ccc4ccccc4c3c3c2CCC3)cc(OC)c1O do in these assays?
Calpain2 inh: inactive; WT yeast gro inh: 98; Cl transport mod: inactive; ROMK mod: inactive; Lmaj promast: 99

How did COc1ccc2ccccc2c1CNC(=O)CC1C(=O)NCCN1CC(C)(C)C (configuration not stated) do in these assays?
Calpain2 inh: inactive; Cl transport mod: inactive

Results for Cc1ccc(CSc2nc3ccsc3c(=O)n2Cc2ccccn2)cc1 ?
Calpain2 inh: inactive; WT yeast gro inh: 59; Cl transport mod: inactive; ROMK mod: inactive; Lmaj promast: 67

Results for CN(Cc1ccccc1)CC(O)COc1ccc(CNCCOc2cccnc2)cc1 (configuration not stated) ?
Calpain2 inh: inactive; WT yeast gro inh: inactive; ROMK mod: inactive; Lmaj promast: 84.3

How did Cc1cc(=O)n2c3ccccc3n(CC(O)CN3CCC(C)CC3)c2c1C#N (configuration not stated) do in these assays?
Calpain2 inh: inactive; WT yeast gro inh: inactive; Cl transport mod: inactive; Lmaj promast: inactive

What do the screens show for `O=C(NN1CCOCC1)c1cc(-c2ccc(Cl)c(Cl)c2)nc2ccccc12`?
Calpain2 inh: inactive; WT yeast gro inh: inactive; Cl transport mod: inactive; ROMK mod: inactive; Lmaj promast: inactive
